Screening results deposited in PubChem BioAssay by Broad Institute.
In the library only some 2.1% were active in any assay of this set; here they are far more common.
NFkB binder = binders of human NF-kappa-B p105; 17,000 tested, 1.3% active; calls only; Small molecule microarray, anti-His fluorescence binding; P19838;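 active means spot fluorescence over background significantly raised, with a chance value under 7% in all four replicate spots of the compound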;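 further: probe protein is his-tagged human p50 processed subunit at 1 µg/ml; raw spot fluorescence signals with no normalization applied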
Myc binder = binds human c-Myc on microarray | P01106 | small molecule microarray, His-c-Myc binding, anti-His fluorescence | calls only | 17,000 tested, 1.5% active | AID 624141;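 active means spot fluorescence over background with P-value below 7% in all four replicate spots, showing protein binding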;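 further: score is binary with 100 for all four spots passing and 0 otherwise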
STAT3 binder = binders of human STAT3; 17,000 tested, 0.2% active; calls only; Small molecule microarray, His-STAT3 binding, anti-His fluorescence; AID 624138;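 active means compounds whose four printed spots each show fluorescence over background unusually high for their array block, chance value under 7%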
mut p53 SMM = mutant p53 (human) binding; 17,000 tested, 0.4% active; small molecule microarray binding, anti-GST fluorescence; calls only;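 active means compounds whose four printed spots each glow above background more than chance allows, each with a p-value under 7%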
Starred values were filed as active, the others as inactive.

Screening CC(C)NC(=O)N(C)C[C@@H]1OCc2cnnn2CCCC(=O)N([C@@H](C)CO)C[C@H]1C returned NFkB binder inactive, Myc binder inactive, STAT3 binder inactive and mut p53 SMM inactive.
For COc1c(O[C@@H]2O[C@H](C(=O)O)[C@@H](O)[C@H](O)[C@H]2O)cc(O)c2c(=O)cc(-c3ccccc3)oc12 the results were NFkB binder inactive, Myc binder inactive, STAT3 binder inactive and mut p53 SMM inactive.
`COc1cc(NC(=O)C(C)Oc2ccccc2)c(Cl)cc1NC(=O)c1ccc(Cl)cc1` (centres undefined) gave NFkB binder inactive, Myc binder inactive, STAT3 binder inactive and mut p53 SMM inactive.
N#Cc1c(C(F)(F)F)cc(-c2ccc(Br)cc2)nc1SCCC(=O)O was read as NFkB binder active, Myc binder active, STAT3 binder inactive and mut p53 SMM inactive.
`N#CCCSCc1ccc2oc(C(=O)O)cc2c1` gave NFkB binder inactive, Myc binder active, STAT3 binder inactive and mut p53 SMM inactive.
C[C@@H]1CN([C@@H](C)CO)C(=O)c2cc(NC(=O)Cc3ccccc3)ccc2O[C@@H](C)CCCCO[C@@H]1CN(C)C(=O)CCC(F)(F)F was read as NFkB binder inactive, Myc binder inactive, STAT3 binder inactive and mut p53 SMM inactive.
Screening C[C@@H]1CN([C@H](C)CO)C(=O)c2cccc(NC(=O)Nc3ccc(C(F)(F)F)cc3)c2O[C@@H]1CN(C)C(=O)NC1CCCCC1 returned NFkB binder active, Myc binder active, STAT3 binder inactive and mut p53 SMM inactive.
